Several values for one entry are separate records, joined by “and”; a condition that tells them apart may be missing. Equal entries are not always repeated. The campaign covered roughly 5,500 compounds. About 2,000 (36%) were called active. Another 18% or so got no clear call; they are omitted. No stated cut-off is given here; in the data, active means normalized growth mostly below about 0.91 (no sharp cut-off); inconclusive means no clear call, values can overlap the other calls; inactive means mostly above about 0.92. Some of the results follow.
Experiment: chemical genetic growth profiling, strain panel (AID 1159580);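 further: tested at 20 µM; growth read once vehicle control cultures reached saturation at 30 °C; 1 = growth at the plate median or of vehicle wells; lower values mean less growth of the strain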
Settings: S. cerevisiae deletion strains, growth OD

Measured: normalized growth

Nc1ccc(C(=O)O)cc1
inactive: locus YAL021C, strain ccr4, active compounds read low 0.984 | locus YAL026C, strain drs2, active compounds read low 1.01 | locus YAL030W, strain snc1, active compounds read low 1.01 | locus YBL061C, strain skt5, active compounds read low 1.02 | locus YBR009C, strain hhf1, active compounds read low 0.993 | locus YBR021W, strain FUR4, active compounds read low 1.01 | locus YBR023C, strain chs3, active compounds read low 1.03 | locus YBR171W, strain sec66, active compounds read low 1.02 | locus YBR229C, strain ROT2, active compounds read low 0.996 | locus YBR231C, strain swc5, active compounds read low 1.04 | locus YBR279W, strain paf1, active compounds read low 1.02 | locus YCL011C, strain gbp2, active compounds read low 1.01 | locus YCL016C, strain dcc1, active compounds read low 1.03 | locus YCL029C, strain bik1, active compounds read low 1.01 | locus YCL061C, strain MRC1, active compounds read low 1.02 | locus YCL069W, strain vba3, active compounds read low 1.01 | locus YCR088W, strain abp1, active compounds read low 1.01 | locus YDL005C, strain med2, active compounds read low 1.02 | locus YDL035C, strain GPR1, active compounds read low 1.01 | locus YDL040C, strain nat1, active compounds read low 1.02 | locus YDL074C, strain BRE1, active compounds read low 1.03 | locus YDL101C, strain DUN1, active compounds read low 1.02 | locus YDL134C, strain PPH21, active compounds read low 1.01 | locus YDL185W, strain tfp1, active compounds read low 1.03 | locus YDL192W, strain arf1, active compounds read low 1.01 | locus YDR001C, strain nth1, active compounds read low 1 | locus YDR069C, strain doa4, active compounds read low 1.04 | locus YDR101C, strain arx1, active compounds read low 0.996 | locus YDR137W, strain rgp1, active compounds read low 1.01 | locus YDR159W, strain sac3, active compounds read low 1 | locus YDR162C, strain NBP2, active compounds read low 1.02 | locus YDR195W, strain ref2 1.04 | locus YDR297W, strain sur2, active compounds read low 1.02 | locus YDR318W, strain mcm21, active compounds read low 1.01 | locus YDR334W, strain swr1, active compounds read low 1.01 | locus YDR335W, strain msn5, active compounds read low 1.02 | locus YDR388W, active compounds read low 1.01 | locus YDR392W, strain spt3, active compounds read low 0.972 | locus YDR502C, strain sam2, active compounds read low 1.01 | locus YEL003W, strain gim4, active compounds read low 1.02 | locus YEL037C, strain rad23, active compounds read low 1.01 | locus YEL061C, strain CIN8 (second series), active compounds read low 1.02 | locus YEL061C, strain CIN8, active compounds read low 1 | locus YER015W, strain faa2, active compounds read low 1.04 | locus YER016W, strain bim1, active compounds read low 0.987 | locus YER110C, active compounds read low 1.02 | locus YER111C, strain swi4, active compounds read low 1.03 | locus YER155C, strain BEM2 (second series), active compounds read low 1.04 | locus YER155C, strain BEM2, active compounds read low 0.994 | locus YER167W, strain BCK2, active compounds read low 1.01 | locus YFR010W, strain ubp6, active compounds read low 1.02 | locus YGL078C, strain dbp3, active compounds read low 1 | locus YGL086W, strain mad1, active compounds read low 1 | locus YGL167C, strain pmr1, active compounds read low 1.02 | locus YGL173C, strain kem1, active compounds read low 1.03 | locus YGL227W, strain vid30, active compounds read low 1 | locus YGL240W, strain doc1, active compounds read low 1.03 | locus YGL248W, strain PDE1, active compounds read low 1 | locus YGL253W, strain hxk2, active compounds read low 1.01 | locus YGR078C, strain PAC10, active compounds read low 1 | locus YGR135W, strain pre9, active compounds read low 1.02 | locus YGR252W, strain gcn5, active compounds read low 1.04 | locus YHR027C, strain rpn1, active compounds read low 1.02 | locus YHR030C, strain SLT2, active compounds read low 0.999 and 1.11 | locus YHR079C, strain IRE1 (second series), active compounds read low 1.01 | locus YHR079C, strain IRE1, active compounds read low 1.01 | locus YHR094C, strain hxt1, active compounds read low 1.01 | locus YHR129C, strain ARP1, active compounds read low 1 | locus YHR142W, strain chs7, active compounds read low 0.988 | locus YHR200W, strain rpn10, active compounds read low 1.02 | locus YIL066C, strain RNR3, active compounds read low 1.01 | locus YIL073C, strain SPO22, active compounds read low 1.03 | locus YIL125W, strain kgd1, active compounds read low 1.01 | locus YIR030C, strain dcg1, active compounds read low 1.02 | locus YJL092W, strain hpr5, active compounds read low 1.02 | locus YJL095W, strain BCK1 (second series), active compounds read low 1 | locus YJL095W, strain BCK1, active compounds read low 1.04 and 1.01 | locus YJL115W, strain asf1, active compounds read low 1.02 | locus YJL129C, strain trk1, active compounds read low 1.02 | locus YJL134W, strain LCB3, active compounds read low 1 | locus YJL154C, strain vps35, active compounds read low 1.03 | locus YJL164C, strain tpk1, active compounds read low 1 | locus YJL166W, strain qcr8, active compounds read low 1.06 | locus YJL168C, strain set2, active compounds read low 1.01 | locus YJL187C, strain SWE1 (second series), active compounds read low 1.03 | locus YJL187C, strain SWE1, active compounds read low 1.02 | locus YJR043C, strain POL32, active compounds read low 0.996

From PubChem BioAssay AID1159580 (chemical genetic matrix, 2015)
